Measured values: PubChem BioAssay (NCATS)
Inconclusive results are not listed. The source made the active and inactive calls. Unless noted, calls follow the shape of the dose curve; as a rule, active = well fitted curve in the direction sought with a large enough effect; inconclusive = small, poorly fitted or top-dose-only effect, or another doubt; inactive = no such curve, though single readings can be large; an effect the other way counts as inactive or inconclusive.

What was measured:
[1] = qHTS Assay for Lipid Storage Modulators (AID 1519; calls by dose curve; as to activity change, negative = inhibition: % is scaled to controls: 0 for no effect and ±100 for the full control effect); settings: Drosophila S3 cells, BODIPY lipid droplet/cell ratio, laser cytometry, cells loaded with oleic acid; for activity change, negative = inhibition: at 57.5 µM (top of the series)
Procedure, shortened: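 Cells seeded at 5,000 per well were treated with compounds over a concentration series and loaded with oleic acid (400 uM, as added). Lipid droplet fluorescence (488 nm excitation, 500-530 nm channel) was read by laser-scanning cytometry and normalized to 20 uM Triacsin C.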

[2] = molecular target: DNA repair nuclease/redox regulator APEX1 (Homo sapiens) (UniProt P27695); test: qHTS Validation Assay for Inhibitors of the Human Apurinic/apyrimidinic Endonuclease 1 (APE1) (AID 1705;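 also: TAMRA fluorescence gain over two minutes as APE1 cuts a quenched THF abasic duplex; % is scaled to controls: 0 for no effect and ±100 for the full control effect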); settings: purified APE1 endonuclease activity, fluorescence, titration; series mostly up to 57.1 µM
Chain of DNA repair nuclease/redox regulator APEX1 (Homo sapiens) (P27695 whole entry, looked up): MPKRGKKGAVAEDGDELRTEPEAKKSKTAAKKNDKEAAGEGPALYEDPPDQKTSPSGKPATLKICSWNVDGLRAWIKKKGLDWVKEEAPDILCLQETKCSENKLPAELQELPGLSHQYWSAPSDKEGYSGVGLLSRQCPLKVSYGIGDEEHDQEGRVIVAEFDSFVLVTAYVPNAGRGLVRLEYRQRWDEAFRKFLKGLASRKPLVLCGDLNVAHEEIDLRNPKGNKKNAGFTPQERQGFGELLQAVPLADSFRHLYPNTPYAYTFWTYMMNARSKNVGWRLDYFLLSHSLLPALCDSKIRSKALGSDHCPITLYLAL
Procedure, shortened: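 Substrate: 50 nM final fluorophore/quencher THF-abasic duplex. Enzyme preincubated with compounds 15 min, RT. Progress derived from fluorescence difference, third minus first kinetic read.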

[3] = molecular target: Endonuclease 4 (Escherichia coli (strain K12)) (UniProt P0A6C1); test: Counterscreen for APE1 Inhibitors: qHTS Validation Assay for Inhibitors of Endonuclease IV (AID 1708); also: % is scaled to controls: 0 for no effect and ±100 for the full control effect; settings: E. coli endonuclease IV, DNA cleavage fluorescence; series mostly up to 57.1 µM
Procedure, shortened: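 Conditions: 2 nM enzyme, 50 nM TAMRA/BHQ-2 substrate, pH 7.5 Tris buffer with 2 mM MgCl2, RT. Compound preincubation 15 min; readout three fluorescence reads 60 s apart, third-minus-first.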

[4] = qHTS for differential inhibitors of proliferation of Plasmodium falciparum line GB4 (AID 1816); settings: Potency: Plasmodium falciparum GB4 proliferation inhibition; series mostly up to 28.7 µM;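 also: parasite growth measured after 72 h incubation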; also: potency is read from the fitted curve at half-maximal effect;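 as to activity change, negative = inhibition: 0% = vehicle DMSO and -100% = reference inhibitor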
[5] = qHTS for differential inhibitors of proliferation of Plasmodium falciparum line 3D7 (AID 1876); also: potency is read from the fitted curve at half-maximal effect; settings: P. falciparum 3D7 proliferation inhibition; series mostly up to 28.7 µM
[6] = qHTS for differential inhibitors of proliferation of Plasmodium falciparum line D10 (AID 1877); settings: series mostly up to 28.7 µM;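 also: parasites grown with compound for 72 h before DNA staining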; also: potency is read from the fitted curve at half-maximal effect;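 as to activity change, negative = inhibition: plate controls were vehicle wells for no effect and reference inhibitor wells for full effect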
[7] = qHTS for differential inhibitors of proliferation of Plasmodium falciparum line Dd2 (AID 1882); settings: Potency: Plasmodium falciparum Dd2 proliferation inhibition; series mostly up to 28.7 µM; also: nearly all actives have a fitted effect of over 65% in size; also: potency is read from the fitted curve at half-maximal effect;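 as to activity change, negative = inhibition: plate controls were DMSO vehicle for no effect and 0.29 µM artemisinin for full effect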
Procedure, shortened: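 SYBR Green DNA fluorescence (ex 485, em 535 nm) after overnight lysis quantifies parasite growth; compound exposure lasted 72 h at 37 C on infected red cells at 2.5% hematocrit, 0.3% parasitemia (final). Artemisinin 0.29 uM and vehicle wells define normalization.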

[8] = qHTS for differential inhibitors of proliferation of Plasmodium falciparum line W2 (AID 1883); settings: Potency: Plasmodium falciparum W2 proliferation inhibition; series mostly up to 28.7 µM;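 also: parasites grown with compound for 72 h before lysis and staining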; also: potency is read from the fitted curve at half-maximal effect;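 as to activity change, negative = inhibition: 0% = vehicle wells and -100% = control inhibitor wells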
[9] = qHTS for differential inhibitors of proliferation of Plasmodium falciparum line HB3 (AID 1886); settings: Potency: Plasmodium falciparum HB3 proliferation inhibition; series mostly up to 28.7 µM;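 also: parasites grown with compound for 72 h before SYBR Green readout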; also: potency is read from the fitted curve at half-maximal effect;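 as to activity change, negative = inhibition: plate controls were vehicle for no effect and reference inhibitor for full effect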
[10] = qHTS for differential inhibitors of proliferation of Plasmodium falciparum line 7G8 (AID 1815); settings: Plasmodium falciparum 7G8 proliferation inhibition; series mostly up to 28.7 µM;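 also: parasite growth measured after three days of incubation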; also: potency is read from the fitted curve at half-maximal effect;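 as to activity change, negative = inhibition: plate controls were vehicle wells for no effect and reference inhibitor wells for full effect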
[11] = measured here: cell count channel max response
[12] = measured here: lipid channel max response

CCC1(C2=NCCN2)Cc2ccccc2O1 (centres undefined)
active: Potency [4] 12.6 µM | Potency [7] 8.91 µM | Potency [8] 3.98 µM
-2.07%: max response [1, 12]
-3.38%: max response [1, 11]
inactive: activity change, negative = inhibition [1] -1.14% | outcome [2] | outcome [3] | Potency [5] | Potency [6] | Potency [9]

Cc1nc2n(c(=O)c1CCN1CCC(c3noc4cc(F)ccc34)CC1)CCCC2
active: Potency [10] 11.2 µM | Potency [4] 11.2 µM | Potency [5] 12.6 µM | Potency [6] 10 µM | Potency [8] 10 µM

Clc1cccc(N2CCNCC2)c1
active: Potency [4] 12.6 µM | Potency [8] 6.31 µM
inactive: outcome [2] | outcome [3] | Potency [5] | Potency [6] | Potency [9]

N#CC(C#N)=Cc1ccc(O)c(O)c1
inactive: outcome [2] | outcome [3] | Potency [7]
active: Potency [4] 14.1 µM | Potency [8] 12.6 µM

Cc1c(OCC(F)(F)F)ccnc1CS(=O)c1nc2ccccc2[nH]1 (centres undefined)
active: Potency [10] 8.91 µM | Potency [4] 10 µM | Potency [5] 11.2 µM | Potency [6] 12.6 µM | Potency [8] 10 µM | Potency [9] 11.2 µM

CC(CCc1ccccc1)NC(C)C(O)c1ccc(O)cc1 (centres undefined)
active: Potency [10] 7.94 µM | Potency [4] 3.16 µM | Potency [7] 5.01 µM | Potency [8] 2.51 µM
inactive: outcome [2] | Potency [6]

O=c1[nH]c2ccccc2n1CCCN1CCC(n2c(=O)[nH]c3cc(Cl)ccc32)CC1
active: Potency [4] 12.6 µM | Potency [6] 14.1 µM | Potency [7] 8.91 µM | Potency [8] 4.47 µM
inactive: outcome [2] | outcome [3]

O=c1[nH]cc(F)c(=O)[nH]1
active: Potency [10] 7.08 µM | Potency [4] 7.94 µM | Potency [5] 4.47 µM | Potency [6] 4.47 µM | Potency [8] 7.94 µM | Potency [9] 5.01 µM

OCCN1CCN(CCCN2c3ccccc3Sc3ccc(C(F)(F)F)cc32)CC1
active: Potency [10] 2.82 µM | Potency [4] 2.51 µM | Potency [5] 2.51 µM | Potency [6] 10 µM | Potency [7] 10 µM | Potency [8] 1.41 µM | Potency [9] 4.47 µM

CCCC(C)(COC(N)=O)COC(=O)NC(C)C (centres undefined)
inactive: outcome [2] | outcome [3] | Potency [10] | Potency [4] | Potency [5] | Potency [6] | Potency [7] | Potency [8] | Potency [9]

CC[N+](CC)(CC)CC
inactive: outcome [2] | Potency [7]
active: Potency [5] 11.2 µM | Potency [6] 11.2 µM

CC(COc1ccccc1)N(CCCl)Cc1ccccc1 (centres undefined)
active: Potency [10] 7.94 µM | Potency [8] 2.51 µM

O=C1NCN(c2ccccc2)C12CCN(CC1COc3ccccc3O1)CC2 (centres undefined)
12.8%: max response [1, 12]
inactive: activity change, negative = inhibition [1] 1.66% | outcome [2] | Potency [7]
10.9%: max response [1, 11]
active: Potency [10] 8.91 µM | Potency [8] 10 µM

NCC(O)c1ccc(O)cc1 (centres undefined)
inactive: outcome [3] | Potency [10] | Potency [4] | Potency [5] | Potency [6] | Potency [7] | Potency [8] | Potency [9]

NN=C(N)N
inactive: outcome [2] | outcome [3] | Potency [10] | Potency [4] | Potency [5] | Potency [6] | Potency [7] | Potency [8] | Potency [9]

CNCCC(Oc1ccc(C(F)(F)F)cc1)c1ccccc1 (centres undefined)
3.92%: max response [1, 12]
inactive: activity change, negative = inhibition [1] 1.75% | outcome [2]
active: Potency [6] 10 µM | Potency [8] 2.24 µM
-0.474%: max response [1, 11]

C=C(C)[C@H]1Cc2c(ccc3c2O[C@@H]2COc4cc(OC)c(OC)cc4[C@@H]2C3=O)O1
inactive: outcome [2] | outcome [3] | Potency [7]
active: Potency [10] 11.2 µM | Potency [4] 12.6 µM | Potency [8] 8.91 µM

CN(C)CCC=C1c2ccccc2CCc2ccccc21
active: Potency [10] 10 µM | Potency [4] 7.94 µM | Potency [6] 8.91 µM | Potency [8] 3.16 µM | Potency [9] 14.1 µM

CC(=O)[C@H]1CC[C@H]2[C@@H]3CC[C@H]4C[C@H](O)CC[C@]4(C)[C@H]3C(=O)C[C@]12C
15.5%: max response [1, 12]
inactive: activity change, negative = inhibition [1] -2.01% | outcome [2] | Potency [10] | Potency [4] | Potency [5] | Potency [6] | Potency [7] | Potency [9]
15.7%: max response [1, 11]

CCCN1CCC[C@@H]2Cc3nc(N)ncc3C[C@H]21
inactive: outcome [2] | outcome [3] | Potency [10] | Potency [4] | Potency [5] | Potency [6] | Potency [7] | Potency [8] | Potency [9]

COc1ccc(Cc2nccc3cc(OC)c(OC)cc23)cc1OC
inactive: outcome [2] | Potency [10] | Potency [7]

Cc1ccc(S(=O)(=O)N[C@@H](CCCCN)C(=O)CCl)cc1
inactive: outcome [2] | outcome [3] | Potency [10] | Potency [4] | Potency [6] | Potency [7] | Potency [9]

CNCC(O)c1ccc(O)cc1 (centres undefined)
inactive: outcome [2] | outcome [3] | Potency [10] | Potency [4] | Potency [5] | Potency [6] | Potency [7] | Potency [8] | Potency [9]

O=c1[nH]c2ccccc2n1C1CCN(CCCC(c2ccc(F)cc2)c2ccc(F)cc2)CC1
active: Potency [10] 3.98 µM | Potency [4] 8.91 µM | Potency [5] 3.16 µM | Potency [6] 7.08 µM | Potency [7] 10 µM | Potency [8] 2.82 µM | Potency [9] 5.62 µM

COc1cc2c(c(OC)c1OC)-c1ccc(OC)c(=O)cc1[C@@H](NC(C)=O)CC2
inactive: outcome [3]
active: Potency [10] 11.2 µM | Potency [5] 10 µM | Potency [8] 11.2 µM

COC[C@H]1OC(=O)c2coc3c2[C@@]1(C)C1=C(C3=O)C2CCC(=O)[C@@]2(C)C[C@H]1OC(C)=O (some centres undefined)
inactive: outcome [2] | Potency [6]
active: Potency [5] 12.6 µM | Potency [7] 11.2 µM | Potency [8] 11.2 µM
